# Experimental data: PubChem BioAssay (EPA / NIEHS)
# Records with an inconclusive call do not appear. Activity calls are given as the source filed them. Rule for the calls, unless noted: active = hit-call score of the fitted dose curve at least 0.9, where 1 is the maximum; inconclusive = response in the unintended direction; inactive = score below 0.9.
# Columns and labels:
# [1] = CCTE_Shafer_MEA_dev_per_burst_spike_percent: CCTE's Neural Network Formation Assay for Percent of Spikes in a Burst, Shafer Lab (AID 2284032; active = hit-call score of the fitted dose curve at least 0.9, where 1 is the maximum; inactive = score below 0.9;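 for AC50: fitted as a decrease in burst spike percentage below DMSO baseline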)
# How it was run: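 Rat primary cortical neurons on 16-electrode MEA wells, dosed from plating day 0 for 12 days with renewal on DIV 5 and 9; spikes-in-bursts percentage averaged over bursting electrodes, collapsed as AUC across days 5, 7, 9, 12; loss direction versus DMSO.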
# [2] = CCTE_Shafer_MEA_dev_burst_rate: CCTE's Neural Network Formation Assay for Burst Rate, Shafer Lab (AID 2284042; active = hit-call score of the fitted dose curve at least 0.9, where 1 is the maximum; inactive = score below 0.9;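 for AC50: potency for loss of burst rate below DMSO control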)
# How it was run: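 Developmental network assay measuring how 12-day exposure of rat cortical neuron cultures alters bursting on extracellular MEA recordings. Values are AUC of well-mean burst rate across four recording days, relative to DMSO vehicle.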
# [3] = CCTE_Shafer_MEA_dev_per_burst_interspike_interval: CCTE's Neural Network Formation Assay for Burst Interspike Interval, Shafer Lab (AID 2284044; active = hit-call score of the fitted dose curve at least 0.9, where 1 is the maximum; inactive = score below 0.9;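 note: mean spike spacing inside bursts as AUC over recordings on days 5 7 9 12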;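 for AC50: potency for a decrease of within-burst interspike interval below DMSO level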)
# How it was run: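 Primary rat cortical neurons on 48-well MEA plates, exposed from day 0 through day 12, treatment renewed at DIV 5 and 9. Within-burst interspike interval recorded days 5, 7, 9, 12, well-averaged, summarised as AUC; negative fit versus DMSO.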
# [4] = CCTE_Shafer_MEA_dev_burst_duration_mean: CCTE's Neural Network Formation Assay for Mean Burst Duration, Shafer Lab (AID 2284045; active = hit-call score of the fitted dose curve at least 0.9, where 1 is the maximum; inactive = score below 0.9;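 for AC50: curve fitted for loss meaning shorter burst duration than DMSO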)
# How it was run: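 Read-out: average first-to-last-spike interval within single-electrode bursts, averaged over bursting electrodes per well, then summarised as area under the curve across days 5, 7, 9 and 12. Developing rat cortical networks were exposed from day 0.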
# [5] = CCTE_Shafer_MEA_dev_interburst_interval_mean: CCTE's Neural Network Formation Assay for Mean Interburst Interval, Shafer Lab (AID 2284046; active = hit-call score of the fitted dose curve at least 0.9, where 1 is the maximum; inactive = score below 0.9;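 note: well-mean interburst interval of bursting electrodes as AUC over four recording days; curve fitted for decrease in interburst interval relative to DMSO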)
# How it was run: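 Network formation assay in primary rat cortical cultures, exposed from DIV 0 to 12. Mean interburst interval per well, integrated as AUC over four recordings.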
# [6] = CCTE_Shafer_MEA_dev_network_spike_peak: CCTE's Neural Network Formation Assay for Mean Number of Electrodes in Network Spike, Shafer Lab (AID 2284049; active = hit-call score of the fitted dose curve at least 0.9, where 1 is the maximum; inactive = score below 0.9;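 for AC50: fitted for loss of signal meaning fewer electrodes in network spikes than DMSO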)
# How it was run: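 Rat cortical primary culture, 1.5 x 10^5 cells/well, 48-well MEA (16 electrodes/well). Dosing day 0 through DIV 12, full media/compound exchange DIV 5, 9. AxIS adaptive spike detection; AUC over days 5/7/9/12; loss-of-signal vs DMSO.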
# [7] = CCTE_Shafer_MEA_dev_spike_duration_mean: CCTE's Neural Network Formation Assay for Mean Spike Duration, Shafer Lab (AID 2284051; active = hit-call score of the fitted dose curve at least 0.9, where 1 is the maximum; inactive = score below 0.9;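 note: mean network spike duration pooled as area under curve over DIV 5 to 12 recordings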;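 for AC50: potency for a decrease in mean network spike duration versus DMSO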)
# How it was run: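 With DMSO as baseline, loss of mean network spike duration was scored from extracellular recordings of rat cortical neurons on MEA plates. Exposure spanned plating to DIV 12; the four recording days were collapsed into one AUC value.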
# [8] = CCTE_Shafer_MEA_dev_network_spike_duration_std: CCTE's Neural Network Formation Assay for Standard Deviation of Network Spike Duration, Shafer Lab (AID 2284052; active = hit-call score of the fitted dose curve at least 0.9, where 1 is the maximum; inactive = score below 0.9;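 note: area under curve of spike duration SD across recording days 5 to 12; hits are decreases in network spike duration SD versus DMSO vehicle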)
# How it was run: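 Developing networks of rat cortical neurons were exposed over twelve days in vitro on 48-well MEA plates. Trapezoidal AUC of recordings (DIV 5–12) was analysed for signal loss relative to DMSO vehicle.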
# [9] = CCTE_Shafer_MEA_dev_per_network_spike_spike_percent: CCTE's Neural Network Formation Assay for Percent of Spikes in a Network Spike, Shafer Lab (AID 2284054; active = hit-call score of the fitted dose curve at least 0.9, where 1 is the maximum; inactive = score below 0.9)
# How it was run: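 Rat primary cortical cultures, 1.5 x 10^5 cells/well on MEA. Continuous compound exposure d0–12, medium/compound renewed DIV 5, 9. Network-spike spike % (0.05 s peak window), AUC over 4 recordings, DMSO baseline.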
# [10] = CCTE_Shafer_MEA_dev_active_electrodes_number: CCTE's Neural Network Formation Assay for Number of Active Electrodes, Shafer Lab (AID 2284040);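 for AC50: potency for loss of active electrodes versus DMSO so lower counts are hits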
# How it was run: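 Primary rat cortical neurons on 16-electrode MEA wells, exposed from day 0 through day 12 with compound renewed at DIV 5 and 9 feeds. Active electrodes (mean firing ≥5 spikes/min) counted at DIV 5, 7, 9, 12; trapezoidal AUC across days, loss-of-signal versus DMSO.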
# [11] = CCTE_Shafer_MEA_dev_bursting_electrodes_number: CCTE's Neural Network Formation Assay for Number of Bursting Electrodes, Shafer Lab (AID 2284043);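 for AC50: potency is for loss of bursting electrodes relative to DMSO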
# How it was run: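 Read-out is the per-well number of electrodes bursting at least once every 2 minutes, recorded on days 5, 7, 9 and 12 and collapsed by trapezoidal area under the curve. Cultures were primary rat cortical neurons on MEA plates, treated continuously from plating.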
# [12] = CCTE_Shafer_MEA_dev_LDH: CCTE's Lactate Dehydrogenase Assay for Cytotoxicity in the Neural Network Formation Assay, Shafer Lab (AID 2284068);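 note: exposure for twelve days from plating with re-dosing on DIV 5 and 9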
# How it was run: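 Developing rat cortical networks on MEA plates are exposed to compound for 12 days from plating. LDH activity is measured spectrophotometrically, with DMSO as baseline.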
# [13] = CCTE_Deisenroth_AIME_384WELL_CTox_Active: Cytotoxicity Assessment (CTOX) in CCTE's 384-well Estrogen Receptor Transactivation Assay with AIME metabolic competence (metabolism positive), Deisenroth Lab (AID 2284037);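 note: chemicals first conditioned 2 h by alginate-bound induced rat liver S9 before cells; activity means signal loss indicating cell death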
# How it was run: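 Cytotoxicity in VM7Luc4E2 breast cells, 24 hour, measured as protease-substrate fluorescence loss, after 2-hour metabolic conditioning with induced rat hepatic S9 in alginate microspheres. Concentrations 0.002 - 200 uM, 10 points, bidirectional fitting.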
# [14] = molecular target: Estrogen receptor (Homo sapiens) (UniProt P03372); assay: CCTE_Deisenroth_AIME_384WELL_LUC_Inactive: CCTE's 384-well Estrogen Receptor Transactivation Assay without AIME metabolic competence (ERTA luciferase; metabolism negative), Deisenroth Lab (AID 2284038);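 note: VM7Luc4E2 breast cells given medium preincubated 2 h with S9-free microspheres; hits raise estrogen receptor luciferase signal so potencies reflect agonists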
# How it was run: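 Metabolism-negative mode: chemicals (10-point, 0.002–200 uM) held 2 h with alginate-water microspheres, then conditioned medium applied to VM7Luc4E2 cells for 24 h. Luciferase induction referenced to 17beta-estradiol.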
# [15] = CCTE_Deisenroth_AIME_384WELL_CTox_Inactive: Cytotoxicity Assessment (CTOX) in CCTE's 384-well Estrogen Receptor Transactivation Assay without AIME metabolic competence (metabolism negative), Deisenroth Lab (AID 2284039);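 note: cell viability via live-cell protease substrate cleaved to fluorescent probe; cells exposed 24 h to medium preincubated 2 h with alginate-water beads without S9; loss of fluorescence signal means loss of viability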
# How it was run: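 Fluorescence from a live-cell protease substrate, read after 24 h in VM7Luc4E2 cells, indicated viability. Test medium came from a 2 h AIME step without hepatic S9 (alginate-water microspheres); concentrations spanned 0.002 - 200 uM, single technical replicate per run.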
# [16] = molecular target: Estrogen receptor (Homo sapiens) (UniProt P03372); assay: CCTE_Deisenroth_AIME_384WELL_LUC_Shift: CCTE's 384-well Estrogen Receptor Transactivation Assay with AIME metabolic competence data shift (ERTA luciferase; difference in metabolism positive and negative), Deisenroth Lab (AID 2284041; active = hit-call score of the fitted dose curve at least 0.9, where 1 is the maximum; inactive = score below 0.9;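 note: shift is response with S9 minus without S9 so positive means metabolism raised ER signal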)
# How it was run: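 Test chemicals (0.002–200 uM, 10-point) were pre-incubated 2 h with alginate microspheres containing phenobarbital/beta-naphthoflavone-induced male Sprague Dawley rat liver S9 or water, then medium was transferred to VM7Luc4E2 cells for 24 h luciferase readout; shift = S9-positive minus S9-negative normalized response.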
# [17] = CCTE_Shafer_MEA_acute_AB: CCTE's Alamar Blue Assay for Cytotoxicity in the Neural Acute Assay, Shafer Lab (AID 2284069);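 note: active compounds lower the viability signal compared with DMSO wells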
# How it was run: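 Cytotoxicity endpoint for acute MEA exposures of primary rat cortical neurons on day 13 or 15. Resazurin reduction is read fluorescently at 544/590 nm, with DMSO as the negative-control baseline.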
# [18] = tested on: DIO2 (gene 1734); assay: CCTE_GLTED_hDIO2: CCTE's human Deiodinase 2 (DIO2) Inhibition Assay, Great Lakes Toxicology and Ecology Division (GLTED) Lab (AID 2284050)
# How it was run: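 Cell-free human DIO2 incubated 3 h with chemical; liberated iodide quantified by Sandell-Kolthoff absorbance. Triplicate plates; loss of signal fitted vs DMSO.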
# [19] = tested on: DIO3 (gene 1735); assay: CCTE_GLTED_hDIO3: CCTE's human Deiodinase 3 (DIO3) Inhibition Assay, Great Lakes Toxicology and Ecology Division (GLTED) Lab (AID 2284055);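 note: potency is for inhibition seen as loss of released iodide signal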
# How it was run: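 Human DIO3 from an adenovirus expression system is incubated 3 h with test chemical. Released iodide is quantified by Sandell-Kolthoff absorbance, in triplicate plates. Loss of signal is fitted relative to DMSO.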
# [20] = UKN5_HCS_SBAD2_cell_viability: Viability Assessment in the University of Konstanz (UKN) Leist Lab Neurite Outgrowth Assay in human iPSC-derived immature Dorsal Root Ganglia Neurons (UKN5) (AID 2284056; active = hit-call score of the fitted dose curve at least 0.9, where 1 is the maximum; inactive = score below 0.9)
# How it was run: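 iPSC-derived immature peripheral neurons (SBAD2) seeded on Matrigel with CHIR99021, SU5402 and DAPT, dosed 1 h later for 24 h. Viability from Hoechst H-33342 and calcein-AM live staining, high-content imaging; bidirectional fit versus DMSO.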
# Estrogen receptor (Homo sapiens), sequence (P03372 whole entry, looked up): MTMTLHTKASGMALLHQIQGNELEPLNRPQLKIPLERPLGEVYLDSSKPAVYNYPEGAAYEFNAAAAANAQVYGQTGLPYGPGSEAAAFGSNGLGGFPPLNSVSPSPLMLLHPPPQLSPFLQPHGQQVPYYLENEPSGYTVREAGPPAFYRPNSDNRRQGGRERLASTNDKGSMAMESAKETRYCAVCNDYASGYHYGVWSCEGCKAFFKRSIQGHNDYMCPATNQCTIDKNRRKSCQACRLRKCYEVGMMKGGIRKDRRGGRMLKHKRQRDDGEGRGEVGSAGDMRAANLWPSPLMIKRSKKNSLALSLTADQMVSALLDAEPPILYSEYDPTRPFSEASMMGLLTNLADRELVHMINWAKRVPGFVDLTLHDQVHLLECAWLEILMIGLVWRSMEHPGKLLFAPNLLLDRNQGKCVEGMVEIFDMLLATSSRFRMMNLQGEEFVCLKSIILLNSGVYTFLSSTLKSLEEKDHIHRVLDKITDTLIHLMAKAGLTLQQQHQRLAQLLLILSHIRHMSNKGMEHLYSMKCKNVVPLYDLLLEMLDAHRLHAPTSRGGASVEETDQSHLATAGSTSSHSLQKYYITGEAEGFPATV
structure (smiles),measurement,setting,value
CS(=O)(=O)c1ccc(C(=O)C2C(=O)CCCC2=O)c(Cl)c1COCC(F)(F)F,outcome,[1],inactive
same,outcome,[2],inactive
same,outcome,[3],inactive
same,outcome,[4],inactive
same,outcome,[5],inactive
same,outcome,[6],inactive
same,outcome,[7],inactive
same,outcome,[8],inactive
same,outcome,[9],inactive
Cc1cc(C(F)(C(F)(F)F)C(F)(F)F)ccc1NC(=O)c1cccc(I)c1C(=O)NC(C)(C)CS(C)(=O)=O,AC50,[1],5.5 µM (active)
same,AC50,[10],11.3 µM (active)
same,outcome,[2],inactive
same,AC50,[11],11.3 µM (active)
same,outcome,[3],inactive
same,outcome,[4],inactive
same,AC50,[5],6.7 µM (active)
same,AC50,[6],18 µM (active)
same,AC50,[7],11.3 µM (active)
same,outcome,[8],inactive
same,AC50,[9],20.9 µM (active)
same,AC50,[12],11.3 µM (active)
CCOc1ccc(N)cc1,outcome,[13],inactive
same,outcome,[14],inactive
same,outcome,[15],inactive
same,outcome,[16],inactive
C=CCOC(F)(C(F)(F)F)C(F)(F)F,outcome,[1],inactive
same,outcome,[10],inactive
same,outcome,[2],inactive
same,outcome,[11],inactive
same,outcome,[3],inactive
same,outcome,[4],inactive
same,outcome,[5],inactive
same,AC50,[6],0.0255 µM (active)
same,outcome,[7],inactive
same,outcome,[8],inactive
same,outcome,[9],inactive
CNC(=O)O/N=C/C(C)(C)S(C)(=O)=O,outcome,[13],inactive
same,outcome,[14],inactive
same,outcome,[15],inactive
same,outcome,[16],inactive
NC(=O)c1ccc(N)nc1,AC50,[1],5.88 µM (active)
same,AC50,[10],6.3 µM (active)
same,AC50,[2],8.62 µM (active)
same,AC50,[11],5.44 µM (active)
same,AC50,[3],8.19 µM (active)
same,AC50,[4],8.66 µM (active)
same,AC50,[5],3.16 µM (active)
same,AC50,[6],4.53 µM (active)
same,AC50,[7],7.59 µM (active)
same,AC50,[8],7.69 µM (active)
same,AC50,[9],6.23 µM (active)
same,AC50,[12],6.05 µM (active)
O=c1[nH]c(=O)n(Cl)c(=O)n1Cl,outcome,[13],inactive
CCN(CCO)CCO,outcome,[13],inactive
same,outcome,[14],inactive
same,outcome,[15],inactive
same,outcome,[16],inactive
CC(C)[C@@H](Nc1ccc(C(F)(F)F)cc1Cl)C(=O)OC(C#N)c1cccc(Oc2ccccc2)c1 (some centres not stated),outcome,[1],inactive
same,AC50,[10],14.5 µM (active)
same,outcome,[2],inactive
same,AC50,[11],14.5 µM (active)
same,outcome,[3],inactive
same,outcome,[4],inactive
same,outcome,[5],inactive
same,AC50,[6],20.9 µM (active)
same,AC50,[7],25.8 µM (active)
same,outcome,[8],inactive
same,AC50,[9],14.5 µM (active)
same,AC50,[12],23.5 µM (active)
same,outcome,[17],inactive
N#Cc1cccnc1,outcome,[14],inactive
same,outcome,[16],inactive
Oc1ccc(Cc2ccc(O)cc2)cc1,outcome,[17],inactive
O=C(O)COc1ccc(Cl)cc1,outcome,[14],inactive
same,outcome,[15],inactive
same,outcome,[16],inactive
O=C1c2ccccc2C(=O)C1C(=O)C(c1ccccc1)c1ccc(Cl)cc1 (configuration not stated),AC50,[18],91.9 µM (active)
same,AC50,[19],68.5 µM (active)
OCCCCO,outcome,[17],inactive
Clc1cccc(Cl)c1,outcome,[15],inactive
CCC[CH2][Sn]([Cl])([Cl])[CH2]CCC,AC50,[13],13.6 µM (active)
same,AC50,[15],9.65 µM (active)
same,outcome,[16],inactive
CCCCCCCCCCCCc1cccc(S(=O)(=O)O)c1,outcome,[13],inactive
same,outcome,[15],inactive
same,AC50,[18],90.4 µM (active)
same,AC50,[19],38.1 µM (active)
same,outcome,[17],inactive
O=[N+]([O-])c1ccc(Cl)c([N+](=O)[O-])c1,AC50,[18],30.3 µM (active)
same,AC50,[19],7.41 µM (active)
CC(C)O.CC(C)O.OCCN(CCO)CCO.OCCN(CCO)CCO.[Ti],outcome,[13],inactive
same,outcome,[15],inactive
N#CS,outcome,[13],inactive
same,outcome,[15],inactive
Cc1cc(Cl)ccc1OCCCC(=O)O,outcome,[13],inactive
same,outcome,[15],inactive
COc1ccccc1N,outcome,[15],inactive
CC(C)(C)c1ccccc1O,outcome,[17],inactive
CC(=Cc1ccccc1)[N+](=O)[O-],outcome,[16],inactive
same,AC50,[18],41.8 µM (active)
same,AC50,[19],64.6 µM (active)
N#CCC#N,outcome,[13],inactive
same,outcome,[14],inactive
same,outcome,[15],inactive
same,outcome,[16],inactive
same,AC50,[18],48.8 µM (active)
same,AC50,[19],58 µM (active)
CN(C)C(=S)S,outcome,[15],inactive
same,outcome,[17],inactive
O=S1(=O)OC(c2cc(Br)c(O)c(Br)c2)(c2cc(Br)c(O)c(Br)c2)c2ccccc21,AC50,[13],160 µM (active)
same,outcome,[15],inactive
same,outcome,[16],inactive
same,AC50,[18],36.4 µM (active)
same,AC50,[19],13 µM (active)
Oc1cc(Cl)c(Cl)cc1Cl,AC50,[13],100 µM (active)
same,outcome,[15],inactive
same,outcome,[17],inactive
Cc1cc(Cl)ccc1OC(C)C(=O)O (configuration not stated),outcome,[13],inactive
same,outcome,[14],inactive
same,outcome,[16],inactive
CCCCOC(=O)COC(=O)c1ccccc1C(=O)OCCCC,outcome,[17],inactive
O=S1OC[C@@H]2[C@H](CO1)[C@]1(Cl)C(Cl)=C(Cl)[C@@]2(Cl)C1(Cl)Cl (some centres not stated),outcome,[20],inactive
